Test [1] can be described thus: qHTS RealTime-Glo MT Cell Viability Assay in HEK293 cells - 16 hour (AID 1224872). Further: top concentration of the series differs between compounds; nearly all actives have a fitted effect of over 50% in size. The method in brief: (§1)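 HEK293 cells seeded with NanoLuc/prosubstrate reagent, rested 5 h at 37 C, then dosed and kept at 37 C up to 40 h. Nonlytic real-time luminescence from viable cells read at 0, 8, 16, 24, 32 and 40 h.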
Test [2] in a line: qHTS RealTime-Glo MT Cell Viability Assay in HepG2 cells - 8 hour (AID 1224873). Further: nearly all actives have a fitted effect of over 55% in size. The method in brief: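 Real-time viability: cells seeded at 600 per well together with NanoLuc and cell-permeant prosubstrate, compounds added after 5 h incubation. Luminescence tracked at 0, 8, 16, 24, 32 and 40 h of exposure.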
On the technique in general: Quantitative high-throughput screening tests each substance at several concentrations.

Test [3] is described as follows: qHTS RealTime-Glo MT Cell Viability Assay in HEK293 cells - 40 hour (AID 1224874). Further: nearly all actives have a fitted effect of over 50% in size. As to conditions: RealTime-Glo luminescence; max response: active compounds read low. The method in brief:
(§2)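 qHTS format; HEK293 cells with NanoLuc/prosubstrate reagent, 37 C/5% CO2 for 5 h pre-dosing; compounds 23 nL in DMSO; luminescence at each time point reflects viable cells.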

Test [4] in a line: A CellTox Green Cytotoxicity Assay to monitor cytotoxicity in HEK293 cells - 24 hour (AID 1224875). Further: series mostly up to about 77 µM; nearly all actives have a fitted effect of over 45% in size. In short, it runs like this: (§3)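 Each value comes from one timepoint of a single continuous run in which HEK293 cells with CellTox Green were exposed to compound for up to 40 h at 37 C, dye fluorescence rising with cell death.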
The nature of test [5]: qHTS RealTime-Glo MT Cell Viability Assay in HepG2 cells - 32 hour (AID 1224877). Further: nearly all actives have a fitted effect of over 55% in size. The method in brief:
(§4)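 HepG2 cells (600/well) were dispensed with RealTime-Glo reagents, incubated 5 h at 37 °C, then treated with compounds in DMSO for up to 40 h. Nonlytic NanoLuc luminescence reflecting viable cells was read at each stated time point.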

Test [6] can be described thus: A CellTox Green Cytotoxicity Assay to monitor cytotoxicity in HepG2 cells - 24 hour (AID 1224878). Further: nearly all actives have a fitted effect of over 45% in size. In short, it runs like this:
(§5)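 Continuous culture of HepG2 cells with a membrane-impermeant DNA dye; rising fluorescence marks dead cells. Compound exposure lasted up to 40 h at 37 C, with reads every 8 h from 0 h.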

Test [7] can be described thus: A CellTox Green Cytotoxicity Assay to monitor cytotoxicity in HepG2 cells - 40 hour (AID 1224879). Further: nearly all actives have a fitted effect of over 40% in size. Further: potency means the concentration at half of the fitted maximal effect. In short, it runs like this:
as §5

Test [8] can be described thus: qHTS RealTime-Glo MT Cell Viability Assay in HEK293 cells - 0 hour (AID 1224880). Further: top concentration of the series differs between compounds; nearly all actives have a fitted effect of over 45% in size. In short, it runs like this:
as §2

Test [9] can be described thus: A CellTox Green Cytotoxicity Assay to monitor cytotoxicity in HEK293 cells - 32 hour (AID 1224881). Further: nearly all actives have a fitted effect of over 40% in size. The method in brief:
as §3

The nature of test [10]: A CellTox Green Cytotoxicity Assay to monitor cytotoxicity in HepG2 cells - 0 hour (AID 1224882). Further: nearly all actives have a fitted effect of over 35% in size. The method in brief: as §5
Test [11] in a line: A CellTox Green Cytotoxicity Assay to monitor cytotoxicity in HepG2 cells - 32 hour (AID 1224883). Further: nearly all actives have a fitted effect of over 50% in size. Further: potency means the concentration at half of the fitted maximal effect. The method in brief:
as §5

Test [12] can be described thus: qHTS RealTime-Glo MT Cell Viability Assay in HepG2 cells - 16 hour (AID 1224885). Further: nearly all actives have a fitted effect of over 50% in size. The method in brief: as §4
Test [13] can be described thus: qHTS RealTime-Glo MT Cell Viability Assay in HEK293 cells - 24 hour (AID 1224886). The method in brief:
as §1

Test [14] in a line: qHTS RealTime-Glo MT Cell Viability Assay in HEK293 cells - 8 hour (AID 1224887). In short, it runs like this:
as §2

The nature of test [15]: A CellTox Green Cytotoxicity Assay to monitor cytotoxicity in HEK293 cells - 16 hour (AID 1224888). Further: nearly all actives have a fitted effect of over 35% in size. The method in brief:
as §3

Test [16] can be described thus: qHTS RealTime-Glo MT Cell Viability Assay in HepG2 cells - 0 hour (AID 1224889). Further: nearly all actives have a fitted effect of over 50% in size. In short, it runs like this: as §4
The nature of test [17]: A CellTox Green Cytotoxicity Assay to monitor cytotoxicity in HepG2 cells - 8 hour (AID 1224890). Further: nearly all actives have a fitted effect of over 45% in size. In short, it runs like this: as §5
Test [18] is described as follows: qHTS assay to identify small molecule antagonists of the estrogen receptor alpha (ER-alpha) signaling pathway using the BG1 cell line in the presence of 0.1 nM 17-beta-estradiol - cell viability counter screen (AID 1259241). Further: nearly all actives have a fitted effect of over 40% in size. The method in brief:
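Measures cytotoxicity alongside the ER-alpha antagonist readout: VM7Luc4E2 cells, charcoal-stripped serum, 0.1 nM 17beta-estradiol final, 22 hr compound incubation at 37C, CellTiter-Fluor fluorescence.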

Test [19] can be described thus: A CellTox Green Cytotoxicity Assay to monitor cytotoxicity in HepG2 cells - 16 hour (AID 1224876). Further: nearly all actives have a fitted effect of over 45% in size. In short, it runs like this: as §5
Test [20] can be described thus: A CellTox Green Cytotoxicity Assay to monitor cytotoxicity in HEK293 cells - 8 hour (AID 1224884). Further: nearly all actives have a fitted effect of over 35% in size. The method in brief:
as §3

“And” between values parts separate entries of the source, which are not always exact repeats. Equal entries are not always repeated. Records with an inconclusive call do not appear. The source made the active and inactive calls. The call rests on the fitted dose curve; in most records, active means well fitted curve in the direction sought with a large enough effect in the repeat runs; inconclusive means weak or mixed curves; inactive means no such curve, though single readings can be large; an effect the other way counts as inactive or inconclusive.
On the % scale 0 is the no-effect control and ±100 the full control effect.

As to `O=C(O)C1C(C(=O)O)C2(Cl)C(Cl)=C(Cl)C1(Cl)C2(Cl)Cl` (stereo not given), the compound was classed as inactive in test [1], in test [2], in test [5], in [8], in test [12] and in test [13]. Also, the call in test [14], in test [16] and in [18] was inactive. Besides, the max response in test [3] was 9.62% (inactive) and 1.68% (inactive). The Potency entry in [4], in test [6], in [7], in test [9], in test [10] and in test [11] was “inactive” in each case. Besides, the Potency entry in [15] and in test [17] was “inactive” throughout.

For `CN(C)C(=O)Nc1cccc(C(F)(F)F)c1`, the outcome in test [1], in [2], in test [5], in [8], in test [12] and in test [13] was inactive. In addition, the outcome in test [14], in test [16] and in test [18] was inactive. Besides, in [3], the max response is -22.8% (inactive) and -6.94% (inactive). Also, the Potency entry in test [19], in test [6], in test [9], in test [10], in test [11] and in test [20] was “inactive” in each case. Also, the Potency entry in test [17] is “inactive”.

With `COC(=O)Nc1cccc(OC(=O)Nc2cccc(C)c2)c1`, the compound was classed as inactive in [1], in test [2], in test [5], in [12], in [13] and in [14]. For the same compound, the result in test [16] and in test [18] was inactive. Besides, the max response in test [3] is 3.85% (inactive) and -5.62% (inactive). Moreover, the Potency entry in test [4], in test [6], in test [9], in test [10], in test [20] and in test [15] was “inactive” throughout. In test [17], the Potency result was “inactive”. Further, the Potency in test [7] and in test [11] was 49 µM (active) each time.

Turning to `CCOC(=O)CC(SP(=O)(OC)OC)C(=O)OCC` (stereo not given), the result in [1], in test [2], in test [5], in test [8], in test [12] and in test [13] was inactive. For the same compound, the compound was classed as inactive in [14], in [16] and in test [18]. For the same compound, in test [3], the max response was 11.3% (inactive) and 26.8% (inactive). The Potency result in test [19], in [6], in [9], in test [10], in test [11] and in test [17] was “inactive” each time.

In the case of `C/C=C/c1ccc2c(c1)OCO2`, the outcome in test [1], in [2], in [5], in test [8], in test [12] and in test [13] was inactive. Moreover, the result in test [14], in [16] and in test [18] was inactive. In [3], the max response is -5.98% (inactive) and -4.01% (inactive). The Potency result in [4], in test [6], in test [9], in [10], in [11] and in test [20] was “inactive” throughout. For the same compound, the Potency entry in [15] and in test [17] was “inactive” throughout.

On to `COP(=S)(OC)SCN1C(=O)c2ccccc2C1=O`, for which the result in test [1], in [2], in [5], in [8], in test [12] and in [13] was inactive. The result in [14], in test [16] and in test [18] was inactive. In addition, the max response in test [3] is 11.4% (inactive) and 4.29% (inactive) and 1.87% (inactive). Also, the Potency result in test [7], in test [9], in test [10], in [11], in [20] and in test [15] was “inactive” throughout. Moreover, the Potency entry in [17] is “inactive”.

On to `Nc1ncc([N+](=O)[O-])s1`, for which the compound was called inactive in test [1], in [2], in [5], in test [12], in test [13] and in test [14]. The outcome in test [16] and in [18] was inactive. Moreover, the max response in test [3] is 0.802% (inactive) and 3.01% (inactive). The Potency result in test [19], in test [7], in test [9], in test [10], in test [11] and in test [15] was “inactive” throughout. The Potency entry in [17] is “inactive”.

For the compound `C=CC#N`, the compound was called inactive in [1], in [2], in [5], in test [8], in test [12] and in [13]. For the same compound, the outcome in [14], in [16] and in [18] was inactive. The max response in test [3] is -6.45% (inactive) and -0.644% (inactive). Further, the Potency entry in [7], in test [9], in [10], in test [11], in test [20] and in test [15] was “inactive” throughout. Moreover, the Potency result in [17] is “inactive”.

As to `CCCCC(CC)C(=O)Cl` (stereo not given), the call in [1], in test [2], in test [5], in test [8], in [12] and in [13] was inactive. In addition, the result in test [14], in test [16] and in test [18] was inactive. The max response in test [3] is 14.8% (inactive) and -0.733% (inactive). Moreover, the Potency result in test [19], in test [9], in test [10], in test [11], in test [20] and in test [17] was “inactive” in each case.

`Nc1nc(N)nc(NC2CC2)n1`: the result in test [1], in test [2], in [5], in test [8], in test [12] and in test [13] was inactive. Also, the call in [14], in test [16] and in test [18] was inactive. The max response in test [3] was -1.36% (inactive) and 9.96% (inactive) and -0.244% (inactive). Moreover, the Potency result in test [6], in [9], in test [10], in test [11] and in test [17] was “inactive” in each case.

For `OC[C@@H](O)[C@H]1O[C@@H]2O[C@H](C(Cl)(Cl)Cl)O[C@@H]2[C@H]1O`, the compound was classed as inactive in [1], in [2], in test [5], in test [8], in test [12] and in test [13]. In addition, the compound was classed as inactive in [14], in [16] and in test [18]. Moreover, in test [3], the max response is -9.36% (inactive) and 2.42% (inactive). For the same compound, the Potency entry in [9], in test [10], in test [11], in test [20], in test [15] and in [17] was “inactive” each time.

In the case of `OCc1ccco1`, the compound was called inactive in test [1], in [2], in test [5], in [12], in [13] and in [14]. Also, the outcome in test [16] and in [18] was inactive. Further, in [3], the max response is 1.99% (inactive) and 6.54% (inactive). Besides, the Potency entry in [19], in test [7], in test [9], in test [10], in test [11] and in test [20] was “inactive” each time. The Potency entry in [17] is “inactive”.
